Laboratory results reported in PubChem BioAssay (NCI).
Compounds without any hit were thinned out: in the full panel of roughly 83,000, 20% have a hit.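 Activity criterion: percent growth below 10, measured after cells in 96-well plates were exposed to a single compound concentration for 48 hours.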 Calls of active or inactive are those of the source.

tested on: MDA-MB-468 breast; experiment: NCI-60 one-dose screen, 48 h (100 = growth as untreated, 0 = no growth, -100 = all killed); details: 10 µM unless noted

| SMILES | growth |
| --- | --- |
| CNC(=O)c1cc(Oc2ccc3c(c2)sc2nc(-c4ccc(OC)cc4)cn23)ccn1 | 16.8% (inactive) |
| NC1=C(/C(N)=N/O)C(c2ccccc2)c2ccc3ccccc3c2O1 (stereo not given) | -1.49% (active) |
| O=C1N/C(=N/O)S/C1=C/c1cn(-c2ccccc2)nc1-c1ccccc1 | 84.6% (inactive) |
| COc1ccc(/C(=N\O)c2cc(C)c(OC)c(C)c2)cc1O | 44.4% (inactive) |
| COc1ccc(Nc2[nH]n(C3=Nc4ccccc4Sc4ccccc43)c(=O)c2C#N)cc1 | -3.96% (active) |
| CN1CCN(c2ccc(Nc3nc(NCCNC(=O)c4ccccc4)c4sccc4n3)cc2)CC1 | 45.3% (inactive) |
| C=C(C)[C@H]1CC/C(C)=C/CC[C@]2(C)O[C@H]2CC/C(COC(=O)[C@@H](OC(C)=O)[C@H](NC(=O)c2ccccc2)c2ccccc2)=C\[C@@H]1O | 84.4% (inactive) |
| O=C(COc1ccc(-c2nc3ccccc3[nH]2)cc1)N=Nc1c(O)[nH]c2ccc(Cl)cc12 | 89.7% (inactive) |
| COc1cc(C(=O)/C=C/c2c(Cl)nc3sccn23)cc(OC)c1OC | 60.1% (inactive) |
| O=C1/C(=C/c2ccc(F)cc2)CN(C(=O)C(Cl)Cl)C/C1=C\c1ccc(F)cc1 | -47% (active) |
| CSc1ccc(/C(=N/N=C(N)N)c2ccc(F)cc2)cc1 | -34.6% (active) |
| O=C1/C(=C/c2ccc(Cl)cc2)CN(C(=O)C(Cl)Cl)C/C1=C\c1ccc(Cl)cc1 | -59.7% (active) |
| c1ccc(Nc2ccccn2)nc1 | 93.3% (inactive) |
| CCc1nn2c(-c3cc(OC)c(OC)c(OC)c3)c(-c3cc(OC)c(OC)c(OC)c3)nc2s1 | 49.3% (inactive) |
| CC[C@H](Nc1ncnc(N)c1C(N)=O)c1nc2cccc(NCc3ccc(C(=O)NO)cc3)c2c(=O)n1-c1ccccc1 | 32.2% (inactive) |
| Cc1ccc(C(O)C2CC2)cc1 (stereo not given) | 103% (inactive) |
| CC(=O)Nc1c(C(=O)Nc2ccccc2)sc2nc3c(cc12)C(OC(C)=O)CCC3 (stereo not given) | 90.5% (inactive) |
| C=CC(=O)Nc1cccc(Oc2nc(Nc3ccc(N4CCN(C)CC4)cc3)nc3ccsc23)c1 | -69.1% (active) |
| c1ccc2c(c1)Nc1ccncc1S2 | 107% (inactive) |
| N#CSCC1CC(O)(c2ccccc2)CC(c2ccc(Cl)cc2)O1 (stereo not given) | 47.3% (inactive) |

| SMILES | growth |
| --- | --- |
| C=CCn1c(SCC(=O)Nc2ccc(C(=O)/C=C/c3cc(OC)c(OC)c(OC)c3)cc2)nnc1-c1cc(-c2ccc(S(N)(=O)=O)cc2)nc2ccccc12 | 89.3% (inactive) |
| CC(Br)C(OC(=O)c1ccccc1Cl)c1cc2c(cc1Br)OCO2 (stereo not given) | 66.4% (inactive) |
| O=c1[nH]c2ccccc2cc1-c1nc2ccncc2[nH]1 | 75% (inactive) |
| CC(C)Sc1nc(NN)c(C#N)c(-c2ccccc2)n1 | 113% (inactive) |
| COc1ccc2c(c1)oc1c(C)c3c(c(C)c12)C(=O)N(CCN1CCOCC1)C3=O | 106% (inactive) |
| COc1cc(-c2nc(-c3ccccc3)[nH]c2-c2ccnc(NCCCNS(=O)(=O)c3ccc(C)cc3)n2)ccc1F | 79.4% (inactive) |
| C/C(=C\c1ccc2ccccc2c1)[N+](=O)[O-] | -22.8% (active) |
| Fc1ccc(Nc2ncnc3ccc(-c4cn[nH]c4)cc23)cc1Cl | -21.9% (active) |
| O=C1CSC(=O)N1Cc1cc2ccccc2nc1Cl | 97.8% (inactive) |
| Cn1ccnc1C(=O)/C=C/c1ccc(C(=O)Nc2c(F)c(F)c(F)c(F)c2F)cc1 | -16.7% (active) |
| CC(=O)c1c(Nc2cccc(F)c2)[nH]c2c(Cl)cc(Cl)c(Cl)c2c1=O | -10.2% (active) |
| COC1C/C(=N\O)C2OC(c3ccccc3)OCC2O1 (stereo not given) | 105% (inactive) |
| O=C(Nc1ccc(F)cc1F)c1cc(Br)ccc1O | -19.6% (active) |
| C=CCn1c(SCC(=O)c2ccc(OC)cc2)nnc1-c1ccc(OC)cc1 | 90.6% (inactive) |
| O=C(CSc1nc2sc3c(c2c(=O)n1-c1ccc(Cl)cc1)CCCC3)Nc1nc(-c2cccc(Br)c2)cs1 | 65.1% (inactive) |
| COc1nc(=O)n(C2C=CC(=O)O2)cc1F (stereo not given) | 11.9% (inactive) |
| C#C[C@]1(O)CC[C@H]2[C@@H]3CC=C4c5sc(Nc6cccc(F)c6)nc5CC[C@]4(C)[C@H]3CC[C@@]21C | 3.86% (active) |
| CCN1/C(=C\c2cc[n+](CC)c3ccccc23)C=Cc2ccccc21 | -9.93% (active) |
| O=C(Nc1cccnc1Nc1ccc(Cl)cc1)c1cn(Cc2cccc(Oc3ccccc3)c2)nn1 | 63.3% (inactive) |
| CC1=C[C@H]2c3c(c(O)c(O)c4oc(-c5ccccc5)cc(=O)c34)[C@H](c3cc(O)c(O)c4oc(-c5ccccc5)cc(=O)c34)[C@H]2C(C)(C)C1 | 14.2% (inactive) |
